Compound activity (PubChem BioAssay)
HT1080 IDH1KD tx = HT-1080 IDH1 knockdown cell toxicity (counter line). HT-1080 IDH1 knockdown viability, ATP luminescence, 48 h. Potency, µM (titrated, usually from 46.1 µM), inactives show at the highest dose activity, negative = toxicity, most hits filed as cytotoxic. 360,000 tested, 2% active;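 further: potency means the concentration at half of the fitted maximal effect; 0% = DMSO wells and -100% = cell-free medium wells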
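Cytotoxicity counter-line: IDH1KD HT-1080, 48 h, CellTiter-Glo. Curves classed by r2, magnitude and activity.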
DT40 TDP1 no CPT = qHTS for Inhibitors of human tyrosyl-DNA phosphodiesterase 1 (TDP1): qHTS in cells in absence of CPT | DT40 Tdp1-/- hTDP1 cells, no CPT, ATP luminescence, 48 h | Potency, µM (titrated, usually from 46.2 µM), inactives show at the top dose activity change, negative = growth inhibition, hits mostly inhibitors | 420,000 tested, 15% active; further: potency means the concentration at half of the fitted maximal effect; nearly all actives have a fitted effect of over 55% in size
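A cellular qHTS used chicken DT40 cells lacking endogenous Tdp1 but carrying stably transfected human TDP1. Compounds were applied without camptothecin, and cell growth kinetics were judged by ATP-dependent luminescence after ≥48 hr.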
HT1080NT lethal = kills 2HG-producing HT-1080-NT fibrosarcoma cells; Potency, µM (doses to about 46.1 µM), for inactives: top-dose activity, negative = less viability, actives largely listed as cytotoxic; AID 686970; 360,000 tested, 1.6% active; HT-1080-NT fibrosarcoma viability, CellTiter-Glo ATP luminescence, 48 h;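 further: NT is the 2HG producing partner of a matched IDH1 knockdown line; potency means the concentration at half of the fitted maximal effect; 0% = DMSO-treated cells and -100% = media-only wells without cells; nearly all actives have a fitted effect of over 55% in size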
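HT-1080-NT; 750 cells/well; 5% FBS RPMI; 48 h compound, 37 degrees C; CellTiter-Glo luminescence; curve fitting and curve-class assignment.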
IL-1B inflam inh = inflammasome signaling inhibition, IL-1 beta readout; THP-1 LPS/ATP IL-1B secretion, AlphaLISA, 16 h; hits give low values; activity change, % at 57.5 µM; 360,000 tested, 4.7% active; in the data active means activity change below about -50%; inconclusive means mostly about -30% to -49%
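THP-1 cells pretreated 1 hr with compounds (up to 57.5 uM final), then stimulated with LPS (250 ng/mL final) plus ATP (1.25 mM final); secreted IL-1B measured by AlphaLISA after 16 hr, decreased signal indicating inhibition.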
DT40 TDP1 CPT = growth inhibition of DT40 Tdp1-/-;hTDP1 cells with camptothecin (screen for TDP1 inhibitors); chicken DT40 Tdp1-/-;hTDP1 cells + 20 nM CPT, ATP luminescence, 48 h; 420,000 tested, 12% active; Potency, µM (series often up to 46.2 µM), for the others: top-dose activity change, negative = growth inhibition, most hits filed as inhibitors; further: potency means the concentration at half of the fitted maximal effect; nearly all actives have a fitted effect of over 55% in size
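Chicken DT40 Tdp1-/- cells stably complemented with human TDP1 were seeded at 400 cells/well in medium containing 20 nM camptothecin, exposed to pin-transferred compounds, and grown at 37 °C for at least 48 hr. Viability was read as ATP luminescence.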
The depositor's hits bear a star; ? = inconclusive; . = no result given; [ ] = dose if it differs, or a comment. This is a sample that favours compounds with a hit; in the whole collection about 19% have one here. Unless noted, the call rests on the fitted dose curve; in most records, active means well fitted curve in the direction sought with a large enough effect; inconclusive means small, poorly fitted or top-dose-only effect, or another doubt; inactive means no such curve, though single readings can be large; an effect the other way counts as inactive or inconclusive. Unless noted, on the % scale 0 is the no-effect control and ±100 the full control effect.

SMILES	HT1080 IDH1KD tx	DT40 TDP1 no CPT	HT1080NT lethal	IL-1B inflam inh	DT40 TDP1 CPT
Cc1cnc(CNc2ncncc2-c2ccccc2CN(C)C)cn1	.	?	.	.	-28%
O=C(COc1ccccc1F)Nc1ccc(OCc2cc(=O)n3ccccc3n2)cc1	.	-10%	.	.	2%
C=CCN(CC=C)C(=O)C1c2ccccc2Oc2ccccc21	-7%	?	-1%	0	26µM*
OC1(c2ccccn2)COc2ccccc2O1 (centres undefined)	2%	10%	6%	-14	3%
Cc1ccc(NC(=O)C2CCCC2)c(Br)c1	17%	-19%	16%	-28	-21%
C/C(N)=C(/C#N)C(=O)CSc1nc2ccccc2c(=O)n1Cc1ccc(C)cc1	16µM*	?	?	-12	-29%
CC1CCC(NC(=O)C(Cc2ccccc2)n2cccc2)CC1 (centres undefined)	4%	?	6%	-26	?
Cc1c2cnn(-c3ccccc3)c(=O)c2c(C)n1CC(=O)NCc1ccc(Cl)cc1	.	-19%	.	.	-26%
Oc1ccc(C2CNCc3sccc32)cc1O (centres undefined)	?	21µM*	?	3	15µM*
COc1ccc2[nH]cc(C(=O)CNc3nccs3)c2c1	.	7.9µM*	.	.	?
C/C(Cn1nc([N+](=O)[O-])cc1C)=N\NC(=O)c1cccc(Br)c1	-2%	-11%	-3%	-8	-1%
CC(=O)c1ccc(Nc2cc(C)nc3c(C)cccc23)cc1	3.7µM*	1.3µM*	5.2µM*	-7	1.3µM*
CC1(C(=O)NS(=O)(=O)c2ccccc2OC(F)(F)F)CCN1C(=O)Cc1ccccc1 (centres undefined)	0%	-10%	26%	0	1%
COc1ccccc1OCc1ccc(C(=O)Nc2ccc(C)c(C)c2)o1	.	?	.	.	23µM*
Cc1cccc(CNC(=O)c2cnn(-c3nccc(-c4cccs4)n3)c2C(C)C)n1	.	?	.	.	-4%[9.04 µM]
O=C(CSc1nnc2c(n1)[nH]c1ccccc12)N1CCCCC1	1%	-27%	-13%	11	0%
O=C1c2cccc3c(N4CCCCC4)ccc(c23)C(=O)N1c1ccc(O)cc1	-16%	23µM*	1%	-4	?
Cc1cc(Nc2ccc(F)cc2F)nc(-n2nc(C)cc2C)n1	.	4.6µM*	.	.	2.9µM*
COc1ccc(C2=NCCn3nc4cc([N+](=O)[O-])ccc4c32)cc1	1%	-8%	-19%	7	-20%
COc1ccccc1Cn1c(C)c(C(=O)NCc2ccco2)sc1=O	4%	?	0%	.	?
Cc1nc2ccccc2c2nc3ccccc3n12	0%	21µM*	?	-6	?
COc1ccc(-c2nc3cc(C)c(Br)c(C)n3c2CC2CCCCC2)cc1OC	?	?	?	17	2%
CCOC(=O)N1CCN(C(=O)COc2cccc3c2CCN(Cc2ccccc2F)C3=O)CC1	-21%	15µM*	-13%	-5	21µM*
CNC(=O)C(=O)NCCc1ccc(Cl)cc1	5%	-1%	5%	-11	6%
Cc1ccc2nsnc2c1S(=O)(=O)N1CCN(Cc2ccc3c(c2)OCO3)CC1	-2%	-18%	11%	-27	-3%
SMILES	HT1080 IDH1KD tx	DT40 TDP1 no CPT	HT1080NT lethal	IL-1B inflam inh	DT40 TDP1 CPT
CCOC(=O)C1=C(COC(=O)CCOc2ccccc2)NC(=O)NC1C (centres undefined)	1%	23µM*	-1%	5	23µM*
O=C(CCS(=O)(=O)Cc1ccccc1F)N1CCc2ccccc2C1	9%	16µM*	6%	21	23µM*
COC(=O)C1=C(C)N(Cc2ccccc2)C(=O)N[C@H]1c1ccc(Br)cc1	-6%	7%	-9%	-54*	2%
CCc1cc(=O)oc2c(C)c(OCC(=O)NCCCn3ccnc3)ccc12	21%	2%	2%	9	0%
Cc1ccc(Cc2c(C3CCCCC3)nc3ccc(Cl)cn23)cc1	-22%	?	?	24	?
Cc1ccc(Nc2cc(C)nc3c(C)cccc23)cc1	?	?	?	-88*	?
CCC(=O)Nc1cccc(C(=O)/C=C/c2ccc(F)cc2)c1	?	2.6µM*	-30%	-80*	4.6µM*
Cc1ccccc1OCC(=O)Nc1cccc(S(=O)(=O)NC2=NCCCCC2)c1	2%	?	2%	-8	?
CCC1(C)Cc2c(sc3nc(NN)n(C)c(=O)c23)CO1 (centres undefined)	?	?	?	52	?
CCOC(=O)C1CCN(CC(O)COCc2ccc3c(c2)OCO3)CC1 (centres undefined)	2%	11%	1%	1	-10%
CCOc1ccc(S(=O)(=O)N2CCN(c3ccc(C)cc3C)CC2)cc1	-8%	?	-17%	20	?
O=C(NCCC1=CCCCC1)C1CCN(C(=O)Cc2ccccc2)CC1	-3%	?	-10%	28	-8%
CCN1CCN(c2nc(C)c3c(n2)CCCC3=O)CC1	3%	-17%	9%	35	-6%
O=C(O)c1ccc(/C=C/C(=O)c2ccc3c(c2)OCCCO3)cc1	?	23µM*	?	-103*	?
CCOC(=O)Cc1csc(NC(=O)COc2cc(C)cc(C)c2)n1	1%	?	-7%	0	-11%
CC1CC(C)CN(C(=O)c2cccc3c2-c2ccccc2C3=O)C1 (centres undefined)	9%	?	-28%	2	?
Cc1cccc2sc(NC(=O)C3CCN(S(=O)(=O)c4cc([N+](=O)[O-])ccc4Cl)CC3)nc12	?	16µM*	-14%	-76*	18µM*
Cc1cccc(C)c1NC(=O)CN(C)C(=O)c1cccc(S(=O)(=O)N2CCN(C)CC2)c1	10%	?	14%	-8	?
COc1ccc(CNC(=O)O[C@]23C[C@H]4C(=O)N(c5ccccc5)C(=O)[C@H]4C[C@@]2(O)CN(S(=O)(=O)c2ccc(C)cc2)C3)cc1OC	4%	-9%	5%	9	-5%
CCOC(=O)N1CCC(NC(=O)c2ccc3c(c2)N(Cc2ccc(Cl)cc2)C(=O)c2ccccc2S3=O)CC1 (centres undefined)	.	23µM*	.	.	?
COc1ccc(C2SCC(=O)N2CCc2ccc(OC)c(OC)c2)cc1 (centres undefined)	18µM*	5.2µM*	?	3	7.3µM*
CCCN1CCC(=O)N([C@H](CSc2ccc(OC)cc2)c2ccccc2)CC1	2%	16µM*	2%	12	?
COC(=O)[C@@]12CCCN1[C@H](c1ccc(-c3cccc(Cl)c3)c(OC)c1)[C@H]1C(=O)N(C)C(=O)[C@H]12	-2%	16µM*	0%	-8	15µM*
CN(CC(=O)NCc1ccccc1)Cc1ccc(Cl)cc1	0%	0%	-2%	?	-5%
Cc1o[nH]c(=O)c1CC[C@H](N)C(=O)O	.	-7%	.	.	8%
C=CCNc1nnc(SC2CC(=O)N(c3ccc(OC)cc3)C2=O)s1 (centres undefined)	?	4.6µM*	?	-11	3.7µM*
